# Compound activity as filed in PubChem BioAssay.
# Sampled rows, rich in hits. Any-hit rate of the full collection: about 5.2%.
# Tau fibril ThT: tau fibrillization inhibition (ThT binding) | P10636 | recombinant tau K18 P301L, heparin-induced fibrillization, ThT fluorescence | Potency, µM (doses to about 57.4 µM), actives largely listed as inhibitors | 270,000 compounds, 2.1% hits; further: nearly all actives have a fitted effect of over 55% in size
# Target sequence (P10636 561-689 P618L limits assumed): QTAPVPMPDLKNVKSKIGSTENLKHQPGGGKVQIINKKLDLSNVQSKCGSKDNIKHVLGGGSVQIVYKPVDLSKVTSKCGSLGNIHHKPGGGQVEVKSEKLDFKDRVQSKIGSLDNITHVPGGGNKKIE
#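 Heparin-induced (20 uM) aggregation of recombinant human K18 P301L tau, 15 uM unlabeled with 0.24 uM labeled, pH 7 acetate buffer, 6 hr at 37 C with compound. Fibrils quantified by 30 uM ThT fluorescence after 1 hr ambient incubation.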
# Tau fluor cs: counter-screen for tau fibril formation inhibitors; tau K18 P301L (four-repeat tau fragment) Alexa594 fluorescence, heparin fibrillization; Potency, µM (titrated, usually from 57.7 µM); 280,000 compounds, 0.93% hits; AID 1463; further: nearly all actives have a fitted effect of over 55% in size
#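 Human K18 P301L tau (15 uM unlabeled plus 0.24 uM Alexa 594-labeled, final) in 100 mM sodium acetate pH 7 was mixed with compound and 20 uM heparin and incubated 6 hr at 37 C.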
# FBPA coupling cs: counter-screen for Giardia aldolase inhibitors: coupling enzyme system. 290,000 compounds, 0.67% hits. activity change, negative = inhibition, % at 58.2 µM, hits read low. AID 2472. coupling enzyme system counterscreen, AmpLite Red fluorescence; in the data active means activity change below about -30%
#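 Counterscreen of the coupled detection system alone, without aldolase: glyceraldehyde-3-phosphate coupling enzymes plus AmpLite Red readout. Compounds at 57.5 uM final, 10 min RT preincubation, 20 min RT reaction, fluorescence 525/598 nm.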
# Tau FP inhib: tau fibrillization inhibition (FP); K18 P301L tau heparin fibrillization, Alexa594 FP, 6 h; Potency, µM (highest dose often 57.7 µM), actives largely listed as inhibitors; 280,000 compounds, 0.39% hits; AID 1468; further: nearly all actives have a fitted effect of over 55% in size
#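 Human tau K18 […] P301L fragment, 15 uM unlabeled plus 0.24 uM Alexa 594-labeled tau (final), with compound and 20 uM heparin in 100 mM sodium acetate pH 7; 6 hr at 37 C, then Alexa 594 FP read.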
# Sfp PPTase inh: blocks B. subtilis Sfp PPTase activity. Q9F4F7. Biochemical Sfp PPTase activity, qHTS. Potency, µM, usual class: inhibitors. 310,000 compounds, 3.5% hits;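 further: the enzyme is Sfp with the accession as filed and its product quenches rhodamine fluorescence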
#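 Buffer: 50 mM Hepes-Na pH 7.6, 10 mM MgCl2, 0.01% Nonidet P-40, 0.01% BSA. Enzyme 15 nM, pre-exposed to compound 15 min; substrates then added and fluorescence change tracked over 30 min.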
# Numbers stand for hits; – = inactive; ? = inconclusive; · = no result given; [ ] = dose if it differs, or a comment. Unless noted, the call rests on the fitted dose curve; in most records, active means well fitted curve in the direction sought with a large enough effect; inconclusive means small, poorly fitted or top-dose-only effect, or another doubt; inactive means no such curve, though single readings can be large; an effect the other way counts as inactive or inconclusive.
SMILES,Tau fibril ThT,Tau fluor cs,FBPA coupling cs,Tau FP inhib,Sfp PPTase inh
CCOc1ccccc1NC(=O)CN1C(=O)CC(c2ccco2)Sc2ccccc21 (stereo not drawn),–,–,·,–,·
S=C1NC2(CCCCC2)NN1c1ccccc1,?,–,–,–,–
C/C=C\C(=O)Nc1cccc(C2=NOC3(C2)C[C@H](C(N)=O)N(C(=O)/C=C/CC)C3)c1 (stereo partly drawn),–,–,–,–,–
CCOCc1nnc(NC(=O)COC)s1,–,–,–,?,50µM
CC(=O)NCCNc1ncnc2ccc(-c3ccccc3C#N)cc12,·,·,–,·,–
COc1cc(/C=C2/SC(=NCc3ccccc3)N(Cc3ccccc3)C2=O)ccc1O,?,10µM[quencher],–,–,–
O=C(O)C(Cc1ccccc1)N1C(=O)/C(=C/c2cccnc2)SC1=S (stereo not drawn),?,–,–,–,79µM
O=C1OC(c2ccc(F)cc2)=C/C1=C\c1ccc(O)cc1,·,·,–,·,–
N#Cc1c(SCC(N)=O)nc2c(c1-c1ccncc1)CCCC2,–,–,–,–,–
Cc1ccc2nsnc2c1NC(=O)c1ccc(-c2cc(Cl)ccc2Cl)o1,?,–,–,–,28.2µM
O=C(Nc1cccc(N=Cc2cc(Cl)cc(Br)c2O)c1)c1ccco1,16µM,–,–,–,–
CC(C)c1ccc(/C=C/C(=O)N2CCCCCC2)cc1,?,–,–,–,–
Cc1[nH]n(-c2ccccc2)c(=O)c1/C=N/Nc1nncc(-c2ccccc2)n1,14µM,?,–,–,–
O=C(Cn1cc(S(=O)(=O)Cc2cccc(F)c2)c2ccccc21)N1CCOCC1,·,·,·,·,56µM
O=C(Nc1ccc2c(c1)nc1n2CCN(C2CCCCC2)C1)NC1CCCCC1,?,–,-32,–,–
COc1ccc2c(c1)OCC1=C2CCC2(C)C(=O)CC=C12 (stereo not drawn),20µM,?,-34,?,20µM
Cc1ccc(-n2nc(C)c3c2OC(N)=C(C#N)C3c2ccco2)cc1 (stereo not drawn),25µM,?,–,–,–
Cc1cc(C)cc(OC(C)C(=O)Nc2ccccc2C(=O)NCc2cccnc2)c1 (stereo not drawn),·,·,–,·,35µM
Cc1cccc(OCC(=O)N2CCC(c3nc4ccccc4o3)CC2)c1C,–,–,·,–,·
O=[N+]([O-])c1cc2c(cc1C=Nc1ccccc1)OCO2,?,–,·,–,–
COc1ccco1,·,·,–,·,–
COC(=O)c1sc(-c2ccccc2)cc1NC(=O)C1CC1,–,–,–,–,45µM
COc1ccc(CNC(=S)Nc2ccc3nc(N4CCN(C)CC4)cc(C)c3c2)cc1,?,?,–,?,–
COc1ccccc1-c1ccc(SCC(=O)NCCc2ccccc2)nn1,–,–,–,–,–
CC#CC(=O)Nc1cc2c(Nc3ccc(F)c(Cl)c3)ncnc2cn1,·,·,-44,·,–
SMILES,Tau fibril ThT,Tau fluor cs,FBPA coupling cs,Tau FP inhib,Sfp PPTase inh
COc1cccc(Cn2c(=O)c(-c3ccccc3)nc3cnc(N4CCNCC4)nc32)c1,·,·,–,·,–
CCN(CC(=O)Nc1ccc(NC(C)=O)cc1)CC(=O)Nc1cccc(Cl)c1,·,·,–,·,–
CCn1c(=O)c2c(n3c(=S)[nH]nc13)-c1ccccc1CC21CCCCC1,?,?,–,–,17.8µM
Cc1ccc(OCCOCCn2ccnc2)c(Br)c1,–,–,–,–,79.4µM
COC(=O)c1ccccc1NC(=O)Nc1cccs1,?,–,–,–,40µM
O=C(CCCOc1ccc(Cl)cc1Cl)N1CCc2ccccc2C1,–,–,–,–,18µM
CC[C@H](C)[C@H](NC(=O)[C@H](Cc1ccc(O)cc1)NC(=O)[C@H](CCCNC(=N)N)NC(=O)[C@H](CCCNC(=N)N)NC(=O)[C@H](CC(C)C)NC(=O)[C@H](CCC(N)=O)NC(=O)[C@@H](NC(=O)[C@H](CCC(=O)O)NC(=O)[C@H](Cc1ccc(O)cc1)NC(=O)[C@H](CCC(N)=O)NC(=O)[C@H](C)NC(=O)[C@H](CCCNC(=N)N)NC(=O)[C@H](CCC(N)=O)NC(=O)[C@H](CCC(=O)O)NC(=O)[C@H](Cc1cnc[nH]1)NC(=O)[C@@H](NC(=O)[C@H](C)NC(=O)[C@H](Cc1ccc(O)cc1)NC(=O)[C@H](CC(=O)O)NC(=O)CNC(=O)[C@@H]1CCCN1C(=O)[C@H](Cc1ccc(O)cc1)NC(=O)[C@H](CCSC)NC(=O)[C@@H]1CCCN1C(=O)[C@H](CCC(=O)O)NC(=O)[C@H](CC(C)C)NC(=O)[C@@H]1CCCN1C(=O)[C@H](C)N)[C@@H](C)O)[C@@H](C)O)C(=O)N[C@@H](CC(N)=O)C(=O)N[C@H](C(=O)N[C@@H](CC(C)C)C(=O)N[C@H](C(=O)N[C@@H](CCCNC(=N)N)C(=O)N1CCC[C@H]1C(=O)N[C@@H](CCCNC(=N)N)C(=O)N[C@@H](Cc1ccc(O)cc1)C(N)=O)[C@@H](C)O)[C@@H](C)O,·,·,–,·,–
